GALK inh: blocks human galactokinase activity | Purified GALK, Kinase-Glo residual ATP luminescence | Potency, µM (titrated, usually from 57.5 µM), for inactives: top-dose activity change, negative = inhibition, actives largely listed as inhibitors | P51570 | 270,000 compounds, 0.007% hits; further: potency means the concentration at half of the fitted maximal effect
Target sequence (P51570 whole entry, looked up): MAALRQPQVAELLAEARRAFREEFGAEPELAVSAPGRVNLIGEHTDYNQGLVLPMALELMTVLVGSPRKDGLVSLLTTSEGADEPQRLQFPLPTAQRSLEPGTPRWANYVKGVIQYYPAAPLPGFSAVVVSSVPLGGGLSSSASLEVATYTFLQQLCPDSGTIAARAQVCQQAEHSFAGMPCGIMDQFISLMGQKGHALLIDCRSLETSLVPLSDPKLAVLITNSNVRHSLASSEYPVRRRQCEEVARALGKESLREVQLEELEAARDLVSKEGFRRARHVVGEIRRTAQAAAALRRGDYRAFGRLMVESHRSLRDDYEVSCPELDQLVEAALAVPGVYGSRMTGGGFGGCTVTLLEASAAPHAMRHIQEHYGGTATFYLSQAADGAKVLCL
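Kinase-Glo Plus luminescence measured ATP left after a 1 h room-temperature reaction. The reaction used 5 nM GALK, 100 uM galactose and 35 uM ATP at pH 8.0 (20 mM HEPES, 5 mM MgCl2, 60 mM NaCl, 1 mM DTT, 0.01% BSA).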
USP2a block: USP2a (human) protease inhibition. O75604. 330,000 compounds, 0.01% hits. Potency, µM (doses to about 38.3 µM), without a hit: at the highest dose activity change, negative = inhibition, most hits filed as inhibitors. USP2 core, Ub-CHOP2 coupled fluorogenic reporter, 485/531;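 further: potency means the concentration at half of the fitted maximal effect; plate controls were DMSO wells for no effect and full inhibition by NEM control for full effect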
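USP2 core (10nM final) preincubated 30min RT with compound in 20mM Tris-HCl pH 8.0, 2mM CaCl2, 2mM beta-mercaptoethanol, 0.05% CHAPS; 25nM Ub-CHOP2 plus 25nM reporter substrate added, fluorescence (Ex485/Em531) read after 60min.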
USP1 inh: blocks the human USP1/UAF1 deubiquitinase complex | O94782 | recombinant USP1/UAF1, Ub-Rhodamine cleavage fluorescence | Potency, µM (titrated, usually from 57.1 µM), for inactives: top-dose activity change, negative = inhibition, hits mostly inhibitors | 390,000 compounds, 0.23% hits; further: potency means the concentration at half of the fitted maximal effect; nearly all actives have a fitted effect of over 60% in size
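Step one: compound is pinned into 1nM USP1/UAF1 in HEPES pH 7.8 buffer with TCEP. Step two: 15 min room-temperature incubation. Step three: Ub-Rho (150nM final) starts cleavage, tracked by fluorescence over six one-minute reads.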
PLK1 PBD inh: PLK1 (human) polo-box domain binding inhibition. P53350. Plk1 PBD binding of FITC phosphopeptide, fluorescence polarization. Potency, µM, inactives show max response, negative = inhibition, hits mostly inhibitors. 360,000 compounds, 2.8% hits. AID 720504; further: potency means the concentration at half of the fitted maximal effect; series mostly up to about 57 µM; nearly all actives have a fitted effect of over 65% in size
VDR inh: vitamin D3 receptor (human) inhibition | AID 504847 | Potency, µM, for inactives: max response, negative = inhibition, actives largely listed as inhibitors | VDR-SRC2-3 peptide fluorescence polarization, 2 h | P11473 | 400,000 compounds, 0.93% hits; further: potency means the concentration at half of the fitted maximal effect
Target sequence (P11473 whole entry, looked up): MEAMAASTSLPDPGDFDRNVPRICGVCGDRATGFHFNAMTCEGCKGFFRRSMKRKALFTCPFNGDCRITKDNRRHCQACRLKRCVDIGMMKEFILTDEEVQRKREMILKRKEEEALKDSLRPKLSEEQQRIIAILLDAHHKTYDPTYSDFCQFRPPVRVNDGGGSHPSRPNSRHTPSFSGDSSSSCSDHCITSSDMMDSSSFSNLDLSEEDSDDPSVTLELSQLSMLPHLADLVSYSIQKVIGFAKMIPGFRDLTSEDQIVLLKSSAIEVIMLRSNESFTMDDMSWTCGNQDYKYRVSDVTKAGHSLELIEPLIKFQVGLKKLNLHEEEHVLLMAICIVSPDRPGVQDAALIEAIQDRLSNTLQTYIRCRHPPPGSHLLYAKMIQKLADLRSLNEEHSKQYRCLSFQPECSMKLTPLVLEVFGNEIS
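FP read-out; VDR + SRC2-3 coactivator peptide; 23 nl compound by pintool; 2 h RT incubation; reagents held at 4 deg C, protected from light.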
Coupling enz: inhibits coupling enzyme system, counter-screen for aldolase hits; coupling enzyme system counterscreen, AmpLite Red fluorescence; activity change, negative = inhibition, % at 58.2 µM, hits read low; 290,000 compounds, 0.67% hits; in the data active means activity change below about -30%
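Counterscreen lacking aldolase: glyceraldehyde-3-phosphate coupling-enzyme reagent preincubated 10 min at RT with compound (at 57.5 uM final), then substrate/coupling system with AmpLite Red added; fluorescence read at 525/598 nm after 20 min RT.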
Numbers without * were called inactive; ? = inconclusive; nt = not tested or not shown. This is a sample that favours compounds with a hit; in the whole collection about 3.2% have one here. Unless noted, the call rests on the fitted dose curve; in most records, active means well fitted curve in the direction sought with a large enough effect; inconclusive means small, poorly fitted or top-dose-only effect, or another doubt; inactive means no such curve, though single readings can be large; an effect the other way counts as inactive or inconclusive. Unless noted, on the % scale 0 is the no-effect control and ±100 the full control effect.

SMILES | GALK inh | USP2a block | USP1 inh | PLK1 PBD inh | VDR inh | Coupling enz
CCOc1ccc(N2C(=O)CC(Sc3nc4ccc(OCC)cc4s3)C2=O)cc1 (stereo unspecified) | nt | nt | -19.4% | -6.6% | 7.3% | nt
COCCCNC(=O)c1cc2cc3cc(OC)ccc3nc2o1 | -3.0% | -2.7% | -25.2% | 21.2µM* | -21.6% | 0.1
c1ccc2c(c1)OCC(c1nnc3sc(-c4cnccn4)nn13)O2 (stereo unspecified) | 0.2% | -1.0% | -21.4% | 28.2µM* | ? | -3.8
CCCCNC(=O)c1cc(Sc2ccc(OCC)cc2)nc2ccccc12 | nt | nt | -19.0% | nt | 6.4% | nt
O=C(/C=C/c1ccccc1)C1C(=O)c2ccccc2C1=O | -3.2% | 1.8% | -23.6% | -24.4% | -1.6% | -6.0
CC(c1ccccc1C(=O)O)c1cc(F)cc2ccccc12 (stereo unspecified) | nt | nt | -1.8% | -7.0% | -2.9% | nt
Cc1cc(C)n(-c2ccc(C(=O)Oc3ccc4c(c3)OCO4)cc2)n1 | 0.4% | 0.1% | -20.4% | -2.9% | 7.6% | -6.4
Cc1nn(C)cc1/C=N/NC(=S)Nc1ccccc1 | -0.4% | -0.6% | -9.2% | 11.9µM* | 89.1µM* | -1.8
CC1=NN(c2ccc(F)cc2)C(=O)C1C(c1cccc(O)c1)c1c(C)[nH]n(-c2ccc(F)cc2)c1=O (stereo unspecified) | nt | 1.7% | ? | 5.32µM* | -12.8% | -5.6
COc1ccc(Cc2nn3c(-c4cc(OC)c(OC)c(OC)c4)nnc3s2)cc1 | 1.6% | -7.1% | -24.1% | 23.8µM* | -20.8% | 1.8
CN(CC(=O)Nc1cccc(F)c1)C(=O)c1cn(-c2ccccc2)nc1-c1ccc(F)cc1 | nt | -1.3% | -14.9% | -6.2% | -23.2% | nt
COc1ccc(C(c2c(C)n(C)n(-c3ccccc3)c2=O)c2c(C)n(C)n(-c3ccccc3)c2=O)cc1 | 0.5% | -0.5% | -23.9% | -0.2% | -1.3% | 4.7
CCOc1ccc(NC(=O)C(=O)NCCN2CCN(S(=O)(=O)c3ccccc3)CC2)cc1 | -1.0% | -0.8% | -18.5% | 23.8µM* | ? | 4.0
COc1ccc(NC(=O)CCS(=O)(=O)c2ccc3c(c2)NC(=O)C(C)S3)cc1OC (stereo unspecified) | 1.3% | -1.1% | -9.7% | 6.7µM* | ? | -1.8
COC(=O)c1ccccc1NC(=S)NC(=O)c1ccc2ccccc2c1 | 0.0% | 5.4% | -13.8% | ? | -25.8% | -2.6
CCOC(=O)N1CCC(NC(=O)Cn2ncc3ccccc32)CC1 | 3.6% | -1.8% | ? | -4.5% | -0.2% | 0.0
COc1ccccc1CN=c1c([N+](=O)[O-])nn(-c2ccc3c(c2)OCCO3)n1O | 0.1% | 0.5% | -12.2% | 4.5% | 1.4% | -4.7
CCOC(=O)c1cnc2ccc(C)cc2c1NCCO | -1.4% | 1.5% | -25.7% | -0.6% | 6.3% | -3.3
CN(C)S(=O)(=O)c1cccc(NC(=O)COC(=O)COc2ccc(Br)cc2)c1 | 4.1% | 5.8% | -17.2% | 26.7µM* | -19.5% | 2.1
O=C(COC(=O)c1ccc2ccccc2c1O)NCC(F)(F)F | 0.2% | 1.3% | -10.9% | 26.7µM* | -26.3% | 0.4
COc1cc(C(=O)n2nc(-c3ccco3)nc2NCc2ccc(Cl)cc2)cc(OC)c1OC | nt | nt | -30.0% | nt | 8.0% | nt
COc1nc(-c2ccccc2)c2cc(C)ccc2n1 | 0.0% | 2.7% | -26.5% | 21.2µM* | ? | 3.6
O=C(NCCO)c1ccc2nc(-c3ccco3)c(-c3ccco3)nc2c1 | 0.8% | 3.7% | 31.6µM* | 16.8µM* | 35.5µM* | -47.1*
O=C(/C=C/c1ccccc1Cl)c1ccccc(=O)c1O | nt | -2.4% | -25.6% | 26.7µM* | 28.2µM* | 1.7
NS(=O)(=O)c1ccc2c(c1)C(=NO)c1cc(S(N)(=O)=O)ccc1-2 | -2.4% | -0.3% | -20.3% | -4.3% | -7.7% | 0.8
SMILES | GALK inh | USP2a block | USP1 inh | PLK1 PBD inh | VDR inh | Coupling enz
O=C(O)c1ccccc1Nc1ccccc1C(=O)O | -3.0% | 0.6% | -8.7% | -7.5% | -4.5% | 0.9
CC(C)(C)NC(=O)C(c1cccs1)N(Cc1ccc(F)cc1)C(=O)c1csnn1 (stereo unspecified) | 2.4% | 1.7% | -16.8% | 26.7µM* | -1.4% | -1.2
COc1cccc(N2CCN(c3ccc4nnc(CCC(=O)Nc5cccc(C(C)=O)c5)n4n3)CC2)c1 | 1.0% | 3.3% | ? | 21.2µM* | ? | -1.6
CC(C)N1CCc2c(sc(NC(=O)c3ccc(S(=O)(=O)N4CCOCC4)cc3)c2C#N)C1 | -0.2% | 3.3% | ? | 22.3% | -3.6% | -0.6
O=C(Nc1ccccc1)c1ccc2snnc2c1 | 10.3% | -0.9% | -14.7% | 26.7µM* | ? | -0.1
CCCOc1ccc(CNC(=S)NCc2ccc(OC(C)C)cc2)cc1 | 1.2% | 6.2% | -14.8% | -9.7% | -5.5% | 1.2
CCOC(=O)N1CCN(C(=O)CSc2ccccc2)CC1 | 1.3% | 2.4% | -17.4% | 15µM* | -8.8% | 3.9
O=C(CSc1nnnn1-c1cccc2c1CCCC2)N1CCOCC1 | 2.7% | 8.2% | -7.4% | -2.0% | -5.1% | -0.8
COC(=O)CSc1nc2c(c(-c3ccco3)c1C#N)CCCC2 | 4.1% | ? | -24.0% | 26.7µM* | -11.8% | -13.0
O=C(Nc1nc(=O)n(C(=O)c2cccc(C(F)(F)F)c2)s1)c1ccccc1 | -2.3% | 0.0% | ? | 16.8µM* | 14.1µM* | 0.8
COc1ccc(Nc2nc(-c3ccccc3)nc3ccccc23)cc1 | -0.9% | -0.4% | ? | -1.5% | -4.2% | 0.3
CC(=O)Nc1n[nH]c(=S)s1 | nt | nt | -3.0% | -13.6% | 50.1µM* | nt
COc1ccc(Cc2nnc(NS(=O)(=O)c3ccccc3)s2)cc1 | 3.0% | 1.5% | -1.1% | ? | 5.7% | 10.2
COc1cccc(-c2nc(SCC(=O)Nc3nc(-c4ccccc4)c(C)s3)[nH]c(=O)c2C#N)c1 | -17.8% | 0.4% | -16.9% | 21.2µM* | -13.2% | 5.6
COC(=O)C1=C(C)N(CC2CCCO2)C(=O)/C1=C\c1ccc(O)cc1 (stereo unspecified) | -1.6% | 0.6% | -2.2% | -8.6% | -13.6% | -3.7
Cc1ccc(-n2c(Cl)c(Cl)nc(Cl)c2=O)cc1 | -0.6% | 0.7% | -10.2% | 2.67µM* | ? | -0.4
CC(=O)n1nc(-c2cccnc2)nc1NCc1cccs1 | -2.5% | 2.8% | -11.6% | -16.3% | -6.6% | 0.8
Cc1cc2nnc(SC(C)C)n2c2ccccc12 | -1.6% | 5.1% | 4.6% | 1.5% | -2.9% | 0.9
Cc1ccc(Nc2n[nH]c(=S)s2)c(C)c1 | nt | nt | -16.4% | 23.8µM* | nt | nt
O=[N+]([O-])CC1(n2nc3ccccc3n2)CCCCC1 | nt | 0.8% | -21.3% | 3.5% | -24.7% | nt
Cc1ccc([N+](=O)[O-])cc1N=C1C(=O)Nc2ccccc21 | 2.2% | -3.1% | -16.2% | -11.1% | 25.1µM* | 2.8
O=C(c1ccncc1)N1CCC2(CC1)CCN(c1cccc(-c3ccccc3)c1)CC2 | nt | nt | nt | nt | ? | 2.1

Screening data deposited in PubChem BioAssay by National Center for Advancing Translational Sciences (NCATS).
